# This is a sample that favours compounds with a hit; in the whole collection about 7.3% have one here.
# Luc counter = Counterscreen for Luciferase (Kinase-Glo TM) Inhibition. Luciferin 4-monooxygenase (Photuris pensylvanica), Q27757. Kinase-Glo luciferase, ATP luminescence, 8 min. actives 0.28% (n = 200,000). Potency, µM (series often up to 38.3 µM), hits mostly inhibitors. AID 1379, 2008; also: nearly all actives have a fitted effect of over 60% in size
#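 Inhibition of Kinase-Glo luciferase light generation was assessed at 10 uM ATP in pH 7.2 imidazole buffer, with luminescence measured after eight minutes at ambient temperature.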
# FLuc counter = qHTS profiling assay for firefly luciferase inhibitor/activator using purifed enzyme and Km concentrations of substrates (counterscreen for miR-21 project). Luciferin 4-monooxygenase (Photinus pyralis), P08659. actives 6.9% (n = 360,000). AID 588342, 2011. purified FLuc, Km substrates, luminescence inhibition. Potency, µM (doses to about 57.5 µM), most hits filed as inhibitors; also: nearly all actives have a fitted effect of over 55% in size
# Target sequence (P08659 whole entry, looked up): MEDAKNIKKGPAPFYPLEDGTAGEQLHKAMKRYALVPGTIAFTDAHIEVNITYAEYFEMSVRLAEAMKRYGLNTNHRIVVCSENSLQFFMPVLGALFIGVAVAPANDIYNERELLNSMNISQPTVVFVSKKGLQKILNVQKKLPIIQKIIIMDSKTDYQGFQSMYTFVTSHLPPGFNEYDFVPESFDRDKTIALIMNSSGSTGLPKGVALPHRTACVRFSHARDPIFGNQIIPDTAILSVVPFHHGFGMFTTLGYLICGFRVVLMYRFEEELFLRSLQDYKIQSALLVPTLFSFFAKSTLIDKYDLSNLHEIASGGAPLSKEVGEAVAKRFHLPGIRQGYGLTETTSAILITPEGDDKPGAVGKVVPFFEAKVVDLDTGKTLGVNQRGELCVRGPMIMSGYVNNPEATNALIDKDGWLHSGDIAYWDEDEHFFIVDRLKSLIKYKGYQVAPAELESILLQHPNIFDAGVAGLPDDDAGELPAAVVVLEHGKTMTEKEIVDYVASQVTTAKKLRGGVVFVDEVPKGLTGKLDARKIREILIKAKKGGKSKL
#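 Biochemical qHTS of compounds, final roughly 60 µM downward over six points, against 10 nM purified firefly luciferase using Km concentrations of substrates (10 uM D-luciferin, 10 uM ATP) in Tris acetate pH 7.5 buffer; luminescence output.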
# NPC1 prom act = qHTS Assay for NPC1 Promoter Activators; actives 2.4% (n = 320,000); Potency, µM (doses to about 9.22 µM), usual class: activators; AID 485313, 2010; Huh7 NPC1 promoter luciferase reporter, 24 h; also: nearly all actives have a fitted effect of over 60% in size
#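 Cells: Huh7 expressing luciferase under the NPC1 promoter, 1500/well. Seeded 2 h, compound added, incubated 24 h at 37 °C. Luciferase reagent, 10 min ambient, then luminescence.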
# SMN2 splice enh = qHTS Assay for Enhancers of SMN2 Splice Variant Expression | HEK293 SMN2-luciferase splicing reporter, luminescence, 30-36 h | Potency, µM (series often up to 46.1 µM), most hits filed as activators | actives 2.8% (n = 210,000); also: nearly all actives have a fitted effect of over 55% in size
#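 HEK293 cells carry an SMN2 minigene-luciferase reporter in which exon 7 inclusion puts luciferase in frame. Cells were seeded at 2000 cells/well, attached for 10-12 hours, then exposed to compounds for 30-36 hours at 37C before ONE-Glo luminescence.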
# Rab9 promoter act = qHTS Assay for Rab9 Promoter Activators | Huh7 Rab9 promoter-luciferase reporter, luminescence, 24 h | Potency, µM (highest dose often 9.22 µM), hits mostly activators | actives 2.8% (n = 320,000); also: nearly all actives have a fitted effect of over 60% in size
#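 Promoter activation is measured as luciferase luminescence in Huh7 cells stably transfected with a Rab9 promoter–luciferase construct, following 24 h compound exposure at 37 °C and 10 min reagent incubation at ambient temperature.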
# ELG1 genotox = qHTS screen for small molecules that induce genotoxicity in human embryonic kidney (HEK293T) cells expressing luciferase-tagged ELG1 | HEK293T ELG1-luciferase reporter, luminescence, 16 h | Potency, µM (titrated, usually from 46 µM), usual class: activators | actives 1.3% (n = 330,000) | AID 504466, 2011; also: nearly all actives have a fitted effect of over 60% in size
#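 Genotoxic stress is detected as increased luminescence from luciferase-tagged ELG1 in HEK293T cells, measured with ONE-Glo after a 16 hr treatment at 37 °C.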
# A number is an active result; . = inactive; ? = inconclusive; / = no result shown; ! = a repeat was not active; [ ] = another dose, or the depositor's remark. Calls follow the shape of the dose curve; as a rule, active = well fitted curve in the direction sought with a large enough effect; inconclusive = small, poorly fitted or top-dose-only effect, or another doubt; inactive = no such curve, though single readings can be large; an effect the other way counts as inactive or inconclusive.
SMILES,Luc counter,FLuc counter,NPC1 prom act,SMN2 splice enh,Rab9 promoter act,ELG1 genotox
Cc1c(/C=N\NC(=O)c2c[nH]c3ccccc23)cnn1C,.,12µM,.,.,.,.
Cc1ccc(-c2cc(=O)[nH][nH]2)c(C)c1,.,.,.,.,.,.
Cc1ccccc1NC(=O)NCCc1ccc(Cl)cc1,.,.,.,.,.,.
Cc1cccc(NC(=O)COc2ccc(Br)cc2/C=N/O)c1,.,5.4µM,4µM,18µM,4µM,?
Cc1ccccc1OCCCn1c(=O)sc2ccccc21,.,9.5µM,?,18µM,?,.
COc1ccc2c(c1)Cc1cc(N=[N+]([O-])c3ccc4c(c3)Cc3cc(OC)ccc3-4)ccc1-2,.[7.66 µM],/,/,.[9.22 µM],/,/
Cc1cc(C)c(C#N)c(SCc2nc3ccccc3c(=O)[nH]2)n1,.,2.39µM,?,0.794µM,?,8.2µM
COc1ccc(N2CCN(Cc3cccn3-c3nnc(N4CCN(C5CCCCC5)CC4)s3)CC2)cc1,/,.,/,/,/,/
NC(=O)c1ccsc1NC(=O)COc1ccccc1,.,12µM,?,13µM,3.2µM,8.9µM
Cc1ccc(/C=C\c2nccc3c2[nH]c2ccccc23)cc1,.,1.69µM,?,?,?,?
CC(CC(=O)Nc1nc2ccccc2[nH]1)c1ccccc1 (configuration not stated),.,12µM,4.5µM,?,4µM,?
Cc1nnc(NC(=O)c2ccc3ccccc3c2)o1,.,24µM,.,.,.,.
CC(=O)c1c(C)oc2ccc(OCc3ccccc3)cc12,/,17µM,.,/,.,.
CCOC(=O)c1c(C)oc2nc(C)nc(NCc3cccc(Cl)c3)c12,/,.,/,/,/,/
CCc1ccc(NC(=O)Nc2cnccn2)cc1,/,11µM,?,/,3.5µM,?
O=C(O)c1cc2cc(OCc3ccccc3)ccc2[nH]1,.,19µM,.,.,.,.
Cc1ccc(-c2c(C(=O)N3CCN(c4cccc(C)c4)C(C)C3)oc(=O)c3ccccc23)cc1 (configuration not stated),/,.,/,.,/,/
Nc1nc2ccc(Oc3ccccc3)cc2s1,.,8.5µM,2.8µM,?,4µM,8.2µM
O=C(C1CCCN(S(=O)(=O)c2cccc3nsnc23)C1)N1CCN(c2ccccc2)CC1 (configuration not stated),/,.,/,.,/,/
CSCCC(=O)N1CCCC(CO)(CCCc2ccccc2)C1 (configuration not stated),/,.,.,/,.,.
COc1ccc(C2CC(=O)N(Cc3cccc(C)c3)c3c2c(C)nn3-c2nc(C)cc(C)n2)c(OC)c1 (configuration not stated),/,.,/,/,/,/
CC(C)C(=O)O/N=C(\N)c1ccccn1,.,.,.,.,.,.
CCOc1ccc(C(=O)CCCC(=O)c2ccc(OCC)cc2)cc1,/,6.7µM,?,/,.,?
CC1CCC(NC(=O)c2ccc3c(c2)N(Cc2ccccc2F)C(=O)c2ccccc2S3)CC1 (configuration not stated),/,.,/,/,/,/
O=C(Nc1ccc(-c2cn3c(n2)SCC3)cc1)c1ccc2c(c1)OCO2,.,?,.,.,?,.
SMILES,Luc counter,FLuc counter,NPC1 prom act,SMN2 splice enh,Rab9 promoter act,ELG1 genotox
S=c1[nH]nc(-c2ccc3c(c2)OCO3)n1-c1ccccc1,.,.,.,.,.,.
Cc1ccc(-c2nc3scc(CCNC(=O)Cc4ccc(Cl)cc4)n3n2)cc1,/,.,/,/,/,/
CC1CCCCN1C(=O)CSc1n[nH]c(-c2ccccc2Cl)n1 (configuration not stated),/,.,/,/,/,/
COc1ccc(Nc2nnc(-c3ccc(C)c(S(=O)(=O)N4CCN(C)CC4)c3)c3ccccc23)cc1,/,16.9µM,/,.,/,/
Cc1ccc(C(=O)Nc2ccc(NC(=O)c3cccs3)cc2)cc1C,/,.,/,.,/,/
COc1cccc(C(=O)Nc2ccccc2)c1,.,24µM,?,?,?,?
CCOc1cc(C(=O)NCCc2sc(-c3ccc(F)cc3)nc2C)cc(OCC)c1OCC,/,.,/,/,/,/
CCOc1ccc(/C=C2\SC(=S)N(C(C(=O)O)c3ccccc3)C2=O)cc1OC (configuration not stated),/,19µM,.,/,.,.
CC1CCN(C(=O)C(C)Sc2nc(-c3ccccc3)cc(C(F)(F)F)n2)CC1 (configuration not stated),.,.,.,.,.,.
CCCCc1nc2c(c3c1C[C@H](C)OC3)CN(C(=O)Nc1cccc(C#N)c1)CC2,.[7.66 µM],/,/,.[9.22 µM],/,/
CSc1cccc(NC(=O)C2CCCN(C(=O)c3cnn(-c4ccc(F)cc4)c3-n3cccc3)C2)c1 (configuration not stated),/,.,/,/,/,/
Cc1cc(NC(=O)c2noc3c2CCc2ccccc2-3)no1,.,.,.,?,?,?
Cc1ccccc1NC(=O)c1ccc(CN2CC(=O)N3CCCCC3C2=O)cc1 (configuration not stated),/,.,.,/,.,.
Cc1ccc2nc(CCc3nc4ccc(C)cc4o3)oc2c1,.,.,.,.,.,.
COc1ccccc1N1CCN(/N=C/c2ccccc2C(=O)O)CC1,/,19µM,.,/,.,.
Nc1[nH]c(N=NC(=O)c2ccc(F)cc2)c2ccccc12,?,7.57µM,?,/,3.98µM,?
O=C(CCCn1c(=O)c2cccn2c2ccccc21)Nc1cc(C(F)(F)F)ccc1Cl,/,.,/,/,/,/
O=C(/C=C(\O)c1ccccc1)c1ccccc1O,.,/,/,?,/,/
CN(Cc1ccon1)Cc1cn(C)nc1-c1cccc(Cl)c1,.,5.4µM,?,/,?,?
CCN(CC)c1ccc(/C=C2\C(=N)N3N=C(CC(=O)N4CCOCC4)SC3=NC2=O)cc1,/,27µM,.,/,.,.
N#C/C(=C\c1cc([N+](=O)[O-])c(N2CCOCC2)cc1N1CCOCC1)c1nc2ccccc2[nH]1,.,.,.,.,.,.
CC(C)c1ccc(C2c3c(-c4ccccc4O)n[nH]c3C(=O)N2Cc2ccncc2)cc1 (configuration not stated),/,.,/,.,/,/
Cc1cc(OC(=O)c2ccccc2Cl)cc(=O)n1C,.,15µM,.,.,.,.
CCOc1ccccc1NC(=O)c1cc(-c2cc(OC)c(OC)c(OC)c2)nc2ccccc12,/,.,.,/,.,.
CCC(=O)N1CCc2cc(S(=O)(=O)NCCC(=O)Nc3ccc(C)cc3C)ccc21,/,.,/,.,/,/
O=C(Nc1ccc(N2CCCC2)c(Cl)c1)c1cccs1,?,2.39µM,0.708µM,2.82µM,0.447µM,2.31µM
COc1cccc(/C=N/n2cnc3ccccc32)c1OC,.,4.78µM,2.51µM,?,2.24µM,2.59µM
Nc1nc2ccc(OC(F)(F)F)cc2s1,.,?,10µM!,?,10µM!,.
O=C(NC1CC(=O)N(c2ccc(F)cc2)C1)c1ccc(S(=O)(=O)N2CCOCC2)cc1 (configuration not stated),/,.,/,/,/,/

# Screening data from PubChem BioAssay.
